Values joined by “and” are separate entries in the source; they are usually repeats but may differ in a detail not shown here. Equal entries are not always repeated. Records with an inconclusive call do not appear. Where a call stands in place of a potency, no number is given. Some compounds were tested as several samples or in several runs, with calls that do not always agree. Active and inactive are the calls of the source. Unless noted, calls come from the whole dose curve.
Assays:
[1] = biological target: Peroxisome proliferator-activated receptor gamma (Homo sapiens) (UniProt P37231); test: qHTS assay for small molecule antagonists of peroxisome proliferator-activated receptor gamma signaling (AID 588537; active = well fitted inhibition curve with a large enough effect in the signal ratio, with a control signal flat, not every such curve was filed as active; the % refers to the signal ratio; note: potency is the fitted concentration of half-maximal effect)
Peroxisome proliferator-activated receptor gamma (Homo sapiens), sequence (P37231 whole entry, looked up): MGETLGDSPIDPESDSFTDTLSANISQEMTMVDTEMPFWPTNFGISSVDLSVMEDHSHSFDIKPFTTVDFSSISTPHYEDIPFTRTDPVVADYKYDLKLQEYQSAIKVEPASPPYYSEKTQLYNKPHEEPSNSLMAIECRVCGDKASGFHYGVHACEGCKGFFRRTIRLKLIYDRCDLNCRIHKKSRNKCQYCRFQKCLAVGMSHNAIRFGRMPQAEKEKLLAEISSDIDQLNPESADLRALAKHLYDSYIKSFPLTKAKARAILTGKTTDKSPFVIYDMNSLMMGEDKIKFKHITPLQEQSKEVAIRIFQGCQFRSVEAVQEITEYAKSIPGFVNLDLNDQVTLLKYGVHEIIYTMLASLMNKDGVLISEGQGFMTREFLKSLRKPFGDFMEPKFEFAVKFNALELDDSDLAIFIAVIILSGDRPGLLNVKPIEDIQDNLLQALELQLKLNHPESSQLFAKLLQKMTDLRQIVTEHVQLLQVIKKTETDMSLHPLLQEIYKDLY
In short: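 HEK293 cells, PPAR-gamma-UAS-bla, 3000/well. Pre-incubation 6-6.5 h, 37 C. Compound titration with rosiglitazone 50 nM final, 16 h. CCF4 dye, 2 h RT, dual-emission fluorescence.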

[2] = qHTS assay for small molecule agonists of retinoid X receptor alpha signaling (AID 588544); conditions: HEK293T RXRa-UAS-bla, beta-lactamase reporter, 18 h; 530 nm emission
[3] = biological target: Retinoic acid receptor RXR-alpha (Homo sapiens) (UniProt P19793); test: as above
Retinoic acid receptor RXR-alpha (Homo sapiens), sequence (P19793 whole entry, looked up): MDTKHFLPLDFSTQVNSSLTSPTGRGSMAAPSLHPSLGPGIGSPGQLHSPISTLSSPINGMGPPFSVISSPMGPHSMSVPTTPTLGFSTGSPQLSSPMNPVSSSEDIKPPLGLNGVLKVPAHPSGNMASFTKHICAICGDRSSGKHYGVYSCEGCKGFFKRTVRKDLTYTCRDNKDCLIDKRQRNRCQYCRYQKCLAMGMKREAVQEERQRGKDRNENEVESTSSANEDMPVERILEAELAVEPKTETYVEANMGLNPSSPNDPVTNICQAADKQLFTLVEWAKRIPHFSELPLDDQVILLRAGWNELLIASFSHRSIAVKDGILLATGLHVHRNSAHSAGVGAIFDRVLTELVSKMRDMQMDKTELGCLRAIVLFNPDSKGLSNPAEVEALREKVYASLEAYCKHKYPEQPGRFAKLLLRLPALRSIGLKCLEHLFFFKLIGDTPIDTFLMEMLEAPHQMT

[4] = biological target: Thyroid hormone receptor beta (Homo sapiens) (UniProt P10828); test: qHTS assay for small molecule agonists of thyroid hormone receptor beta signaling (AID 588545)
Thyroid hormone receptor beta (Homo sapiens), sequence (P10828 whole entry, looked up): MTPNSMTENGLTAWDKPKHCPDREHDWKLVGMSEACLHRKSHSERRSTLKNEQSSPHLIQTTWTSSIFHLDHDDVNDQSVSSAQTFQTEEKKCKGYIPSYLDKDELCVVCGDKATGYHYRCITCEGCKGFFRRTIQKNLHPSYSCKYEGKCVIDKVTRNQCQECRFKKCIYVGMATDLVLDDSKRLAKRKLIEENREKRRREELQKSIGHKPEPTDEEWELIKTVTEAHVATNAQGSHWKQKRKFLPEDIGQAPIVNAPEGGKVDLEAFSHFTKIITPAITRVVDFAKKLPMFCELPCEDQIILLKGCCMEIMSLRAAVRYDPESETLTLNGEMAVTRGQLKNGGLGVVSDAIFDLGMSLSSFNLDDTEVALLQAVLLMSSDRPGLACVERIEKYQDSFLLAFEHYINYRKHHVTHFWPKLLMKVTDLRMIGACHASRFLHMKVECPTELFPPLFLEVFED
In short: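 TR-UAS-bla GripTite HEK 293 cells (2500/well, medium with 2% charcoal/dextran FBS) were treated in agonist mode for 18 h at 37 C, titrated. Beta-lactamase was read by CCF4 ratio after 2 h; normalized to 10 nM T3 (100%) and DMSO, Hill-fitted for EC50 and efficacy.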

[5] = qHTS assay for small molecule antagonists of retinoid X receptor alpha signaling (AID 588546; active = well fitted inhibition curve with a large enough effect in the signal ratio, with a control signal flat, not every such curve was filed as active; the % refers to the signal ratio;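 note: cells stimulated with 9-cis-retinoic acid as agonist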); conditions: HEK293T RXRa-UAS-bla, beta-lactamase ratio, antagonist mode; measured here: W530 green channel, cytotoxicity proxy
In short: (§1)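 Beta-lactamase reporter inhibition, read as CCF4 fluorescence ratio (ex 405, em 460/530 nm) after 2 h at RT. HEK293T UAS-bla cells, 2500/well, were stimulated with 9-cis-RA at 500 or 100 nM final alongside test compound for 18 h at 37 C.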

[6] = biological target: Retinoic acid receptor RXR-alpha (Homo sapiens) (UniProt P19793); test: as above; conditions: HEK293T RXRa-UAS-bla, beta-lactamase ratio, antagonist mode
In short: as §1

[7] = biological target: Thyroid hormone receptor beta (Homo sapiens) (UniProt P10828); test: qHTS assay for small molecule antagonists of thyroid hormone receptor beta signaling (AID 588547; active = well fitted inhibition curve with a large enough effect in the signal ratio, with a control signal flat, not every such curve was filed as active; the % refers to the signal ratio;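 note: cells stimulated with 0.4 nM T3 agonist during compound exposure; series mostly up to about 77 µM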); conditions: TR-UAS-bla HEK293, beta-lactamase ratio, antagonist mode, 18 h
In short: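 TR-UAS-bla GripTite HEK293 cells in 2% charcoal/dextran FBS medium were preincubated 4 h at 37 C, given compound (0.59 nM to 92 uM) plus 0.4 nM T3 (final) for 18 h, then CCF4 for 2 h at RT; Hill fit gave IC50.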

[8] = biological target: Voltage-gated inwardly rectifying potassium channel KCNH2 (Homo sapiens) (UniProt Q12809); test: qHTS Assay for Small Molecule Inhibitors of the Human hERG Channel Activity (AID 588834; active = well fitted inhibition curve with a large enough effect;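 note: lower thallium flux fluorescence means stronger hERG block; nearly all actives have a fitted effect of over 50% in size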; note: potency is the fitted concentration of half-maximal effect)
Voltage-gated inwardly rectifying potassium channel KCNH2 (Homo sapiens), sequence (Q12809 whole entry, looked up): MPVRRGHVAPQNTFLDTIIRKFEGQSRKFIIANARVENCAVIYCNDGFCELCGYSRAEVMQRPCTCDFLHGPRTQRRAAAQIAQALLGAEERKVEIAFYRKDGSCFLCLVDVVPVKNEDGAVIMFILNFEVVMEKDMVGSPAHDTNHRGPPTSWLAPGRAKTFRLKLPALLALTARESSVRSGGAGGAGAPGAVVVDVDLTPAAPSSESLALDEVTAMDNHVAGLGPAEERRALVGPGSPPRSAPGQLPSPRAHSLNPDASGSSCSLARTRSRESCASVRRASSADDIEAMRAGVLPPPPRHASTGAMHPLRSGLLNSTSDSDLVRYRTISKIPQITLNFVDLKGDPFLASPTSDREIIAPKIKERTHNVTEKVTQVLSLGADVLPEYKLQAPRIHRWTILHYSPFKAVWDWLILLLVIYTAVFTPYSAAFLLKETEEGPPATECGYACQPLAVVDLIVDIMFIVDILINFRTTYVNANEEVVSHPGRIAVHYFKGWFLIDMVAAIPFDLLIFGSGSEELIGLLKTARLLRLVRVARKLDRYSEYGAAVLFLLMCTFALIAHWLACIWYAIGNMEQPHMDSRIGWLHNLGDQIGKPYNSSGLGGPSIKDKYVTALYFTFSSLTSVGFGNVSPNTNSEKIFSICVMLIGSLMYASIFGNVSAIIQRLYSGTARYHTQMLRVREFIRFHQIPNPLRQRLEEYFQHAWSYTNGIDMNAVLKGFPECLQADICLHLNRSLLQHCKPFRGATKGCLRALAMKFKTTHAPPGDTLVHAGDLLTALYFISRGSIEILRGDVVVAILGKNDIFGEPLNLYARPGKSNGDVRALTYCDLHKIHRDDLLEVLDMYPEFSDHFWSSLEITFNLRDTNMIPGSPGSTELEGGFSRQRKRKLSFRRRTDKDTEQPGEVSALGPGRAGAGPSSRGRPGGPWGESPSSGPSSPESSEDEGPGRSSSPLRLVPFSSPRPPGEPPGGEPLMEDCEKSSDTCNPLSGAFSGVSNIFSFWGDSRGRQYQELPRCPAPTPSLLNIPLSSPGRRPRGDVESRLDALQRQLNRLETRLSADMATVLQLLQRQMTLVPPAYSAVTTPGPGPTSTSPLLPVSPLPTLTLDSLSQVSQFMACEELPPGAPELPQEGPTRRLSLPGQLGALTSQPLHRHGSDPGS
In short: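 Thallium-flux (FluxOR) read-out on FDSS: fluorescence read 10 s before and 2 min after stimulation buffer. hERG-BacMam-transduced U2OS cells, compound exposure about 10 min. AC50 by standard Hill equation.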

[9] = biological target: Vitamin D3 receptor (Homo sapiens) (UniProt P11473); test: qHTS assay for small molecule antagonists of vitamin D receptor signaling (AID 588541);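 note: receptor activated by calcitriol during compound treatment; series mostly up to about 77 µM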
Vitamin D3 receptor (Homo sapiens), sequence (P11473 whole entry, looked up): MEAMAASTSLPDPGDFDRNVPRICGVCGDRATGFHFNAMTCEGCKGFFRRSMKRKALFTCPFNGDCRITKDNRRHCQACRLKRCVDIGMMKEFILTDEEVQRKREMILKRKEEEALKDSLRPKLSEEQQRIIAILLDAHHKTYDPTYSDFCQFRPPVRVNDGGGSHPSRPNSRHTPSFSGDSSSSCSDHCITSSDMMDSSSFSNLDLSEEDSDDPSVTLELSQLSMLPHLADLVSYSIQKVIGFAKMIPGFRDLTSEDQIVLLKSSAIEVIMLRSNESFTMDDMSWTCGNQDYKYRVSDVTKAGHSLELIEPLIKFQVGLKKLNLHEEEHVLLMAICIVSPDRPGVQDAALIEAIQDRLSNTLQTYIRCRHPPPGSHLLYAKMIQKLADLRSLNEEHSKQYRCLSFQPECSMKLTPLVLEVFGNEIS
In short: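 VDR-UAS-bla HEK293T cells (2000/well, 2% charcoal-stripped FBS) were treated with titrated compounds plus 1-alpha,25-dihydroxyvitamin D3 (50 nM or 3 nM final) for 16 h at 37 C. CCF4 beta-lactamase fluorescence was read; Hill fits gave IC50.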

[10] = biological target: Vitamin D3 receptor (Homo sapiens) (UniProt P11473); test: qHTS assay for small molecule agonists of vitamin D receptor signaling (AID 588543)
In short: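 β-lactamase reporter, VDR-UAS-bla HEK293T, agonist mode. Cells plated 5 h at 37 °C, compound titration 16 h at 37 °C, CCF4 dye 2 h RT, ratio 460/530 nm. Hill fit → EC50, efficacy vs 50 nM 1α,25-(OH)2D3.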

Compound | Potency [1] | max response [2] | Potency [3] | outcome [4] | max response [5] | max response [6] | activity change % (negative = inhibition) [7] | Potency [8] | Potency [9] | outcome [10]
O=[N+]([O-])c1ccccc1 | inactive | -10.6% and -11.5% | inactive | inactive | -18.4% | -0.8% (inactive) | -11.4% (inactive) | inactive |  | 
Clc1ccccc1Cl |  | -11.2% | inactive | inactive | 5.72% | 14.3% (inactive) |  |  | inactive | inactive
COC1=CC(=O)O[C@@H](/C=C/c2ccccc2)C1 | inactive |  |  | inactive | 0.406% | 18.3% (inactive) | -5.64% (inactive) | inactive | inactive | inactive
S=C=S |  | -8.91% | inactive | inactive | -8.84% | 10.2% (inactive) | 5.87% (inactive) |  | inactive | inactive
O=C1C[C@@H]2OCC=C3CN4CC[C@]56c7ccccc7N1[C@H]5[C@H]2[C@H]3C[C@H]46 | inactive |  |  | inactive | 7.39% | -7.88% (inactive) | 0.757% (inactive) | 14.1 µM (active) |  | 
ClC(Cl)(Cl)Cl | inactive | -19.2% and -11.8% | inactive | inactive | -0.129% | 1.39% (inactive) | -13.7% (inactive) and 5.43% (inactive) | inactive | inactive | inactive
CCCCCl |  | -0.522% | inactive | inactive | -8.74% | 21% (inactive) |  | inactive | inactive | inactive
CC(C)(C)c1cc(O)ccc1O | inactive and 44.7 µM (active) | 23.9% and 27.4% | inactive | inactive | 10.2% and -11% | 0.473% (inactive) and -17.4% (inactive) |  | inactive |  | 
CC(C)CCON=O | inactive | 4.6% | inactive | inactive |  |  | -6.62% (inactive) | inactive | inactive | inactive
CCOC(=O)c1ccccc1C(=O)OCC | inactive | -7.23% and 2.92% | inactive | inactive | 2.09% and -11.6% and -7.65% | 8.73% (inactive) and 2.69% (inactive) and 2.16% (inactive) | 9.23% (inactive) and -2.29% (inactive) and -1.86% (inactive) | inactive | inactive | inactive
Oc1cc(Cl)c(Cl)cc1Cl | inactive | -8.67% | inactive | inactive | -1.91% and -9.59% | -11.3% (inactive) and 1.52% (inactive) | 5.32% (inactive) and 6.79% (inactive) |  |  | 
C[C@H]1CC[C@@H]2[C@@H](C)[C@H]3[C@H](C[C@H]4[C@@H]5CC=C6CC(O[C@@H]7O[C@H](CO)[C@H](O)[C@H](O[C@@H]8O[C@H](CO)[C@@H](O)[C@H](O)[C@H]8O)[C@H]7O[C@H]7O[C@@H](C)[C@H](O)[C@@H](O)[C@H]7O)CC[C@]6(C)[C@H]5CC[C@]34C)N2C1 (stereo partly drawn) | inactive |  |  |  |  |  |  | inactive | inactive | inactive
N#CN | inactive | 4.27% | inactive | inactive | -6.13% | -9.07% (inactive) |  | inactive | inactive | inactive
CCOP(=O)(OCC)O/C(=C/Cl)c1ccc(Cl)cc1Cl |  | 10.8% | inactive | inactive | 4.06% and 8.46% | -33.2% (inactive) and -25.5% (inactive) | -5.99% (inactive) |  | inactive | inactive
ClC1C(Cl)C(Cl)C(Cl)C(Cl)C1Cl (stereo not drawn) | inactive | -3.03% [middle of 4 runs] | inactive | inactive | -10.8% [middle of 4 runs] | -6.12% (inactive) [middle of 4 runs] | 0.744% (inactive) [middle of 4 runs] | inactive |  | 
NNC(N)=O |  | -3.29% | inactive | inactive |  |  | -12% (inactive) | inactive | inactive | inactive
O=C(O)C(Cl)(Cl)Cl | inactive | -1.61% and -5.9% | inactive | inactive | -1.09% | -6.5% (inactive) | 2.2% (inactive) and 9.95% (inactive) | inactive | inactive | inactive
